# Reference: PubChem BioAssay
# Values joined by “and” are separate entries in the source; they are usually repeats but may differ in a detail not shown here. Equal entries are not always repeated. Records with an inconclusive call do not appear. Active and inactive are the calls of the source.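 Rule for the calls, unless noted: active = compounds whose cell count with miR-34 switched on is under 0.7 times the count with it off; inactive = the rest.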
# Tests used:
# [1] = sensitizers of A549 cells to miR-34 induction, primary screen, imaging, A549 dox-inducible miR-34, nuclei and caspase counts (AID 1347080); settings: A549 miR-34 inducible, Hoechst nuclei count, 48 h
# [2] = viability rescue of complex I mutant cybrids, primary screen, cell-based, galactose medium, ATP luminescence (AID 1645843;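 active = z-score of at least 1.8 in each of two replicates, scored against plate mean and spread of sample wells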;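 note: positive z means more ATP and so rescue of galactose-driven cybrid death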); settings: complex I mutant cybrid cells, 72 h, stronger effect = higher value
# [3] = hESC survival regulators, cell-based (AID 493140; call rule not given here;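 note: cells exposed to compounds for four days before counting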); settings: human embryonic stem cell survival screen; stronger effect = higher value
# [4] = circadian clock period modulators, cell-based, LOPAC library, luminescence reporter (AID 2774; call rule not given here;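 note: values are relative to mean of DMSO wells on each plate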); settings: circadian reporter cells, at 7 µM, actives lie on both sides
# [5] = target: ATP-dependent translocase ABCB1 (Homo sapiens) (UniProt P08183); experiment: MDR1 (ABCB1) efflux transporter inhibition, cell-based (AID 377; in the data active = fluorescence slope change above about 50%); settings: MDR1-expressing cells, fluorescent substrate accumulation slope; stronger effect = higher value; concentration not given here
# ATP-dependent translocase ABCB1 (Homo sapiens), sequence (P08183 whole entry, looked up): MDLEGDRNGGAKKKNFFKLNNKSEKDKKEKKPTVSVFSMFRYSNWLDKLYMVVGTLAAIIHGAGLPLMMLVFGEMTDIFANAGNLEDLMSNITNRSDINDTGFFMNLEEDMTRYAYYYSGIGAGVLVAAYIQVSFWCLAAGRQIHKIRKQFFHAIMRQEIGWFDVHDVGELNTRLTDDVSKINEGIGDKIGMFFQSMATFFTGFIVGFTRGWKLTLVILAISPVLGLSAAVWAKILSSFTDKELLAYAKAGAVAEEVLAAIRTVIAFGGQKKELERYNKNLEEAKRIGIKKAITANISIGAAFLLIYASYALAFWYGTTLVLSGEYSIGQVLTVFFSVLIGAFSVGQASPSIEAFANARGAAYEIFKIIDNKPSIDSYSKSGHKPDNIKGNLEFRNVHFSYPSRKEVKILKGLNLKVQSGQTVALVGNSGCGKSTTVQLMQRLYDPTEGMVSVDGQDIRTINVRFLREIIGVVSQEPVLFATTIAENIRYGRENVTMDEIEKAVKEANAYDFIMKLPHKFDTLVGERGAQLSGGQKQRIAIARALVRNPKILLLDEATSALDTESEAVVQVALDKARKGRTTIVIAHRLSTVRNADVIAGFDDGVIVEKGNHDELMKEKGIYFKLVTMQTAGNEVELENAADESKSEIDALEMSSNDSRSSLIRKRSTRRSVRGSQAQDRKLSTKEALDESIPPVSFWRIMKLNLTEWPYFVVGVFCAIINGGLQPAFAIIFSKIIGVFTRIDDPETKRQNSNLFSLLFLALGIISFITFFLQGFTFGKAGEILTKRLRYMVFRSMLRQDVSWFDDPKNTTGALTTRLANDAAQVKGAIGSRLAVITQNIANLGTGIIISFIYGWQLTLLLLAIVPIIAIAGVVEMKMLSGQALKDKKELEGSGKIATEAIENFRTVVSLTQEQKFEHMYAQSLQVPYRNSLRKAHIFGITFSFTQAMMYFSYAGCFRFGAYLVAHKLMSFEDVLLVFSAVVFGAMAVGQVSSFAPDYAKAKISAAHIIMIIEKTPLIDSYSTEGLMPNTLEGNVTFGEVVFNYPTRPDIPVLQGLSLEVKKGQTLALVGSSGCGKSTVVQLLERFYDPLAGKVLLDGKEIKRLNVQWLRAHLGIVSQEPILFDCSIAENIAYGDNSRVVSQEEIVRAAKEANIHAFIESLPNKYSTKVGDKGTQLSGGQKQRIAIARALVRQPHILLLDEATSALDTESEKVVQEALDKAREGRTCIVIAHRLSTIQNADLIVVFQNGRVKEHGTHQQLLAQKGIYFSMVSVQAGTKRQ
# [6] = liver-stage malaria parasite growth inhibition, primary screen, cell-based, HepG2, luciferase luminescence, HepG2 viability (AID 624349; in the data active = parasite load remaining mostly below about 12%, no sharp cut-off; inactive = mostly above about 10%;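 note: 100% = mean of DMSO negative control wells on the same plate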); settings: P. berghei liver stage in HepG2, luciferase luminescence, concentration not given here; parasite load remaining: stronger effect = lower value; viability: measured here: HepG2 viability without parasites
# [7] = inhibitors of Cryptococcus chitosan production, flow cytometry, Cibacron Brilliant Red staining (AID 1347148; call rule not given here;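 note: compound exposure lasted three days at 37 degrees C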); settings: Cryptococcus neoformans chitosan, stronger effect = lower value; at 10 µM unless noted
# [8] = measured here: relative caspase fold change +Dox/-Dox
# [9] = measured here: total cells with miR-34 induction, stronger effect = lower value
# [10] = measured here: total cells without miR-34 induction
# [11] = stronger effect = lower value, cell number ratio, induced over uninduced
smiles,measurement,setting,value
Oc1ccc2c3c1OC1c4[nH]c5ccccc5c4C[C@@]4(O)C(C2)N(CC2CC2)CC[C@]314 (some centres not stated),fold change,[1]; stronger effect = lower value,0.943 (inactive)
same,fold change,[1]; [8],1.78
same,cell count,[1]; [9],8150
same,cell count,[1]; [10],8650
same,z-score,[2],-0.925 (inactive)
CCCCCCCCCCCCCCCC(=O)OC[C@H](COP(=O)([O-])OCC[N+](C)(C)C)OC(C)=O,survival,[3],57 (inactive)
same,fold change,[1]; stronger effect = lower value,0.988 (inactive)
same,fold change,[1]; [8],1.32
same,cell count,[1]; [9],5610
same,cell count,[1]; [10],5670
CC1CCCC(O)CCCCCc2cc(O)cc(O)c2C(=O)O1 (configuration not stated),fold change,[1]; stronger effect = lower value,0.901 (inactive)
same,fold change,[1]; [8],1.75
same,cell count,[1]; [9],8720
same,cell count,[1]; [10],9680
same,z-score,[2],-0.095 (inactive)
C[C@]12CCC(O)CC1=CCC1C2CC[C@@]2(C)C1CC[C@]2(C)O (some centres not stated),fold change,[1]; stronger effect = lower value,0.929 (inactive)
same,fold change,[1]; [8],1.41
same,cell count,[1]; [9],9340
same,cell count,[1]; [10],10100
same,z-score,[2],-0.34 (inactive)
C[C@H]1C2Cc3ccc(O)cc3C1(C)CCN2CC1CC1 (some centres not stated),period change,[4],-0.055 h (inactive)
same,fold change,[1]; stronger effect = lower value,0.949 (inactive)
same,fold change,[1]; [8],1.14
same,cell count,[1]; [9],10600
same,cell count,[1]; [10],11200
same,z-score,[2],-0.12 (inactive)
CNC1CC(c2ccc(Cl)c(Cl)c2)c2ccccc21 (configuration not stated),fold change,[1]; [11],0.956 (inactive)
same,fold change,[1]; [8],1.45
same,cell count,[1]; [9],5010
same,cell count,[1]; [10],5240
same,z-score,[2],-1.44 (inactive)
C[C@]12CCC3C(CCC4=CC(=O)CC[C@@]43C)C1CCC2O (some centres not stated),fold change,[1]; stronger effect = lower value,0.881 (inactive)
same,fold change,[1]; [8],1.72
same,cell count,[1]; [9],8500
same,cell count,[1]; [10],9660
same,z-score,[2],0.515 (inactive)
CN1CC[C@]2(c3cccc(O)c3)Cc3nc4ccccc4cc3CC2C1 (some centres not stated),fold change,[1]; [11],0.813 (inactive)
same,fold change,[1]; [8],1.31
same,cell count,[1]; [9],7470
same,cell count,[1]; [10],9190
same,z-score,[2],-0.555 (inactive)
C[C@]12CCC3C4CCC(=O)C=C4CCC3C1CCC2O (some centres not stated),fold change,[1]; stronger effect = lower value,0.894 (inactive)
same,fold change,[1]; [8],1.48
same,cell count,[1]; [9],7980
same,cell count,[1]; [10],8920
same,z-score,[2],-0.31 (inactive)
CCCCCCCCCCCCCCCCOC[C@H](COP(=O)([O-])OCC[N+](C)(C)C)OC(C)=O,survival,[3],57.8 (inactive)
same,fold change,[1]; stronger effect = lower value,0.933 (inactive) and 0.881 (inactive)
same,fold change,[1]; [8],1.16 and 1.84
same,cell count,[1]; [9],5630 and 5430
same,cell count,[1]; [10],6040 and 6160
NC(Cn1oc(=O)[nH]c1=O)C(=O)O (configuration not stated),period change,[4],-0.055 h (inactive)
same,fold change,[1]; stronger effect = lower value,0.991 (inactive)
same,fold change,[1]; [8],0.896
same,cell count,[1]; [9],10000
same,cell count,[1]; [10],10100
same,z-score,[2],0.64 (inactive)
C[C@]12CCC(=O)CC1CCC1C2CC[C@@]2(C)C1CC[C@]2(C)O (some centres not stated),fold change,[1]; stronger effect = lower value,0.938 (inactive)
same,fold change,[1]; [8],1.8
same,cell count,[1]; [9],9370
same,cell count,[1]; [10],9990
same,z-score,[2],-0.195 (inactive)
CC(C)C[C@H]1C(=O)N2CCC[C@H]2[C@]2(O)O[C@](NC(=O)[C@@H]3C=C4c5cccc6[nH]cc(c56)C[C@H]4N(C)C3)(C(C)C)C(=O)N12,fluorescence slope change,[5],95.9% (active)
same,survival,[3],9.42 (inactive)
same,parasite load remaining,[6],59.7% (inactive)
same,viability,[6],94.6%
same,fold change,[1]; stronger effect = lower value,0.917 (inactive)
same,fold change,[1]; [8],1.12
same,cell count,[1]; [9],7540
same,cell count,[1]; [10],8220
C[C@]12CC3SC3C[C@@H]1CC[C@@H]1[C@@H]2CC[C@]2(C)[C@@H](O)CC[C@@H]12 (some centres not stated),survival,[3],17.5 (inactive)
same,parasite load remaining,[6],87.8% (inactive)
same,viability,[6],72.9%
same,fold change,[1]; stronger effect = lower value,0.913 (inactive)
same,fold change,[1]; [8],0.52
same,cell count,[1]; [9],9130
same,cell count,[1]; [10],10000
CC1=CC(=O)C2=C(C)C[C@H](O)[C@@H]3[C@H](OC(=O)[C@H]3C)[C@@H]12,survival,[3],7.92 (inactive)
same,parasite load remaining,[6],98.5% (inactive)
same,viability,[6],100%
same,fold change,[1]; stronger effect = lower value,0.829 (inactive)
same,fold change,[1]; [8],1.6
same,cell count,[1]; [9],8050
same,cell count,[1]; [10],9720
CN(C)[C@@H]1C(=O)C(C(N)=O)=C(O)[C@@]2(O)C(=O)C3=C(O)c4c(O)ccc(Cl)c4[C@@](C)(O)C3C[C@@H]12 (some centres not stated),parasite load remaining,[6],51% (inactive)
same,viability,[6],46.7%
same,fold change,[1]; [11],0.828 (inactive)
same,fold change,[1]; [8],1.43
same,cell count,[1]; [9],7670
same,cell count,[1]; [10],9260
C/C1=C/C(=O)O[C@H]2C[C@H](CC[C@@H](C)/C=C\CC1)O[C@](O)([C@H]1CSC(=O)N1)C2,fold fluorescence,[7],6.99 [at 126.4 µM] (inactive)
CO[C@H]1C=C2CCN(C)[C@H]2C2c3cc4c(cc3C(=O)O[C@@H]21)OCO4 (some centres not stated),parasite load remaining,[6],64.2% (inactive)
same,viability,[6],100%
same,fold change,[1]; [11],0.936 (inactive)
same,fold change,[1]; [8],0.836
same,cell count,[1]; [9],9140
same,cell count,[1]; [10],9770
CN1C(=O)[C@@]23CC4=CC=C[C@@H](O)[C@@H]4N2C(=O)[C@]1(CO)SS3,fold fluorescence,[7],7.1 [at 153.2 µM] (inactive)
COC1=CC(=O)O[C@@H](/C=C/c2ccccc2)C1,survival,[3],16.6 (inactive)
same,parasite load remaining,[6],26.1% (inactive) and 89.1% (inactive)
same,viability,[6],46.2% and 90.2%
same,fold change,[1]; stronger effect = lower value,0.899 (inactive)
same,fold change,[1]; [8],1.34
same,cell count,[1]; [9],8920
same,cell count,[1]; [10],9920
CN1CCC2=C[C@H](O)[C@H]3OC(=O)c4cc5c(cc4[C@H]3[C@@H]21)OCO5,parasite load remaining,[6],42.8% (inactive)
same,viability,[6],96.9%
same,fold change,[1]; [11],0.881 (inactive)
same,fold change,[1]; [8],1.04
same,cell count,[1]; [9],6350
same,cell count,[1]; [10],7210
C=C1[C@@H]2CC[C@H]3[C@]4(C)C[C@H](O[C@H]5O[C@H](CO)[C@@H](OS(=O)(=O)O)[C@H](OS(=O)(=O)O)[C@H]5OC(=O)CC(C)C)C[C@@H](C(=O)O)[C@H]4CC[C@]3(C2)[C@H]1O,parasite load remaining,[6],72.2% (inactive)
same,viability,[6],97.4%
same,fold change,[1]; [11],0.879 (inactive)
same,fold change,[1]; [8],0.935
same,cell count,[1]; [9],8890
same,cell count,[1]; [10],10100
